Measured values taken from PubChem BioAssay AID720630 (Broad Institute, 2013).
Records with an inconclusive call do not appear. The source made the active and inactive calls. The rule behind the calls is not given here.

Assay: HUVEC apoptotic caspase activation, HRAS target ID – cell-based, multiple timepoints, luminescence, dry powder, mechanism study for HRAS target identification, dose response (AID 720630)
Settings: HUVEC apoptosis, caspase-3/7 luminescence; for caspase activation: at 35 µM (top of the series)
[1] = measured here: max caspase activation timepoint 1, at 0.001 µM, test 1, stronger effect = higher value

| SMILES | caspase activation | max activity [1] [%] | max activity (measured here: max caspase activation timepoint 2, at 1 µM, test 2, stronger effect = higher value) [%] | max activity (measured here: max caspase activation timepoint 3, at 0.008 µM, test 3, stronger effect = higher value) [%] | max activity (measured here: max caspase activation timepoint 2, at 16 µM, test 2, stronger effect = higher value) [%] | max activity (measured here: max caspase activation timepoint 3, at 4.2 µM, test 3, stronger effect = higher value) [%] |
| --- | --- | --- | --- | --- | --- | --- |
| Cc1onc(C(=O)N2CCN(C(c3ccc(Cl)cc3)c3ccc(Cl)cc3)CC2)c1[N+](=O)[O-] | -6.38% (inactive) | -21.9 | -18.4 | -32.1 | – | – |
| CCC(=O)N(c1ccc(OC)c(Cl)c1)C(C(=O)NCCc1ccccc1)c1cccs1 (stereo not drawn) | 8.9% (inactive) | -18.6 | – | – | -23.7 | -13.9 |
